Over roughly 16,000 sequences, “rpm ratio (pull-down/input)” has its median near 0.5; the highest 2% begin near 5.5. The sample as a whole holds a higher share of the highest values than the screen did.

The assay has as its target T1, MBP-FoxP3dN (Mus musculus, UniProt Q99JB6 188-423).
T1 sequence: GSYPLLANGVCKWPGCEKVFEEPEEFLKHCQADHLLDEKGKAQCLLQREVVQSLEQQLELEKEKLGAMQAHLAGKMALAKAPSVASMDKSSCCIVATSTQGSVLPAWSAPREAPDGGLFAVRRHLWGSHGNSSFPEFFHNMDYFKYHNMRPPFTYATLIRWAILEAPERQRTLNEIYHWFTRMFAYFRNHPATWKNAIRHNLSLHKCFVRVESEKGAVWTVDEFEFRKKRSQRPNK
Kind of assay: PD-seq (MBP pull-down with sequencing); 20 mM Tris-HCl pH 7.5, 100 mM NaCl, 1.5 mM MgCl2, 0.4 uM protein, 0.1 uM dsDNA library, 30 min, room temperature, amylose pull-down; high values mean tight binding. The note with it: protein: recombinant; tags: His6-MBP; chain copies: 2; dsDNA, one strand shown. An outline of the steps: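 Amylose resin was used to capture complexes formed during 30 min at room temperature in Tris pH 7.5 buffer with NaCl and MgCl2 between 0.4 µM His6-MBP-tagged mouse FoxP3 or FoxP1 fragment lacking the N-terminus, expressed in E. coli, and 0.1 µM Klenow-filled double-stranded degenerate DNA library. After three washes, the DNA was released with proteinase K, barcoded by PCR and sequenced on Illumina. Binding is pooled-replicate reads-per-million enrichment, pull-down over input.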
Take “GATGATTGTTCTCCCAGCTGATGAATTGGGTGGATCGAGTAAACAAATTTTCCTAATCTTTCTGTTCAAGCGCCATCTAC”: the binding signal was 0.423 RPM ratio (pull-down/input). As for “GATGATTGTTCTCCCAGCTGATGAATTATGTTTATCGAGTAAACAAATTTTCCTAATCTTTCTGTTCAAGCGCCATCTAC”, the binding signal was 8.36 RPM ratio (pull-down/input). In the case of “GATGATTGTTCTCCCAGCTGATGAATTGCTTTATTCGAGTAAACAAATTTTCCTAATCTTTCTGTTCAAGCGCCATCTAC”, the binding signal is 1.09 RPM ratio (pull-down/input).

“GATGATTGTTCTCCCAGCTGATGAATTGAGCCCCTCGAGTAAACAAATTTTCCTAATCTTTCTGTTCAAGCGCCATCTAC”: the binding signal is 0.983 RPM ratio (pull-down/input).

Regarding “GATGATTGTTCTCCCAGCTGATGAATTATTGCATTCGAGTAAACAAATTTTCCTAATCTTTCTGTTCAAGCGCCATCTAC”, the binding signal is 7.31 RPM ratio (pull-down/input). Next, “GATGATTGTTCTCCCAGCTGATGAATTTGGTGAGTCGAGTAAACAAATTTTCCTAATCTTTCTGTTCAAGCGCCATCTAC”: 0.814 RPM ratio (pull-down/input). As to “GATGATTGTTCTCCCAGCTGATGAATTCCGCTGTTCGAGTAAACAAATTTTCCTAATCTTTCTGTTCAAGCGCCATCTAC”, the binding signal was 1.28 RPM ratio (pull-down/input). Take “GATGATTGTTCTCCCAGCTGATGAATTGCTGAATTCGAGTAAACAAATTTTCCTAATCTTTCTGTTCAAGCGCCATCTAC”: the binding signal was 0.916 RPM ratio (pull-down/input). Under “GATGATTGTTCTCCCAGCTGATGAATTTATCTAATCGAGTAAACAAATTTTCCTAATCTTTCTGTTCAAGCGCCATCTAC” stands 0.706 RPM ratio (pull-down/input); under “GATGATTGTTCTCCCAGCTGATGAATTGATGCATTCGAGTAAACAAATTTTCCTAATCTTTCTGTTCAAGCGCCATCTAC”, 6.87 RPM ratio (pull-down/input); under “GATGATTGTTCTCCCAGCTGATGAATTGGGTCATTCGAGTAAACAAATTTTCCTAATCTTTCTGTTCAAGCGCCATCTAC”, 0.64 RPM ratio (pull-down/input). As to “GATGATTGTTCTCCCAGCTGATGAATTCTCCATGTCGAGTAAACAAATTTTCCTAATCTTTCTGTTCAAGCGCCATCTAC”, the binding signal is 0.249 RPM ratio (pull-down/input). Take “GATGATTGTTCTCCCAGCTGATGAATTTGCCCACTCGAGTAAACAAATTTTCCTAATCTTTCTGTTCAAGCGCCATCTAC”: the binding signal was 0.555 RPM ratio (pull-down/input). As to “GATGATTGTTCTCCCAGCTGATGAATTTTGTTTCTCGAGTAAACAAATTTTCCTAATCTTTCTGTTCAAGCGCCATCTAC”, the binding signal is 5.54 RPM ratio (pull-down/input).

Regarding “GATGATTGTTCTCCCAGCTGATGAATTTTTTGCCTCGAGTAAACAAATTTTCCTAATCTTTCTGTTCAAGCGCCATCTAC”, the binding signal is 0.432 RPM ratio (pull-down/input). For the sequence “GATGATTGTTCTCCCAGCTGATGAATTGGTGAGATCGAGTAAACAAATTTTCCTAATCTTTCTGTTCAAGCGCCATCTAC”, the binding signal was 0.341 RPM ratio (pull-down/input). Consider “GATGATTGTTCTCCCAGCTGATGAATTGGTTTCCTCGAGTAAACAAATTTTCCTAATCTTTCTGTTCAAGCGCCATCTAC”, for which the binding signal is 1.54 RPM ratio (pull-down/input).

Turning to “GATGATTGTTCTCCCAGCTGATGAATTTGCCTTGTCGAGTAAACAAATTTTCCTAATCTTTCTGTTCAAGCGCCATCTAC”, the binding signal was 1.15 RPM ratio (pull-down/input).

For the sequence “GATGATTGTTCTCCCAGCTGATGAATTGCTCTTGTCGAGTAAACAAATTTTCCTAATCTTTCTGTTCAAGCGCCATCTAC”, the binding signal was 0.594 RPM ratio (pull-down/input). Under “GATGATTGTTCTCCCAGCTGATGAATTAAGTAATTCGAGTAAACAAATTTTCCTAATCTTTCTGTTCAAGCGCCATCTAC” stands 1.05 RPM ratio (pull-down/input).

As for “GATGATTGTTCTCCCAGCTGATGAATTTGTTTGCTCGAGTAAACAAATTTTCCTAATCTTTCTGTTCAAGCGCCATCTAC”, the binding signal was 7.54 RPM ratio (pull-down/input). Regarding “GATGATTGTTCTCCCAGCTGATGAATTAAGGGCCTCGAGTAAACAAATTTTCCTAATCTTTCTGTTCAAGCGCCATCTAC”, the binding signal is 0.451 RPM ratio (pull-down/input).

Consider “GATGATTGTTCTCCCAGCTGATGAATTATCAGGCTCGAGTAAACAAATTTTCCTAATCTTTCTGTTCAAGCGCCATCTAC”, for which the binding signal was 0.299 RPM ratio (pull-down/input). Next, “GATGATTGTTCTCCCAGCTGATGAATTTAGCATCTCGAGTAAACAAATTTTCCTAATCTTTCTGTTCAAGCGCCATCTAC”: 6.55 RPM ratio (pull-down/input). Under “GATGATTGTTCTCCCAGCTGATGAATTAACCGATTCGAGTAAACAAATTTTCCTAATCTTTCTGTTCAAGCGCCATCTAC” stands 0.251 RPM ratio (pull-down/input). As to “GATGATTGTTCTCCCAGCTGATGAATTCCTTAGCTCGAGTAAACAAATTTTCCTAATCTTTCTGTTCAAGCGCCATCTAC”, the binding signal was 0.222 RPM ratio (pull-down/input). Next, “GATGATTGTTCTCCCAGCTGATGAATTACGTGACTCGAGTAAACAAATTTTCCTAATCTTTCTGTTCAAGCGCCATCTAC”: 0.737 RPM ratio (pull-down/input); “GATGATTGTTCTCCCAGCTGATGAATTTCTTTTGTCGAGTAAACAAATTTTCCTAATCTTTCTGTTCAAGCGCCATCTAC”: 1.65 RPM ratio (pull-down/input). For the sequence “GATGATTGTTCTCCCAGCTGATGAATTCCGACTCTCGAGTAAACAAATTTTCCTAATCTTTCTGTTCAAGCGCCATCTAC”, the binding signal was 2.16 RPM ratio (pull-down/input). Turning to “GATGATTGTTCTCCCAGCTGATGAATTTGTATGTTCGAGTAAACAAATTTTCCTAATCTTTCTGTTCAAGCGCCATCTAC”, the binding signal is 6.63 RPM ratio (pull-down/input). Under “GATGATTGTTCTCCCAGCTGATGAATTCAGTATATCGAGTAAACAAATTTTCCTAATCTTTCTGTTCAAGCGCCATCTAC” stands 2.12 RPM ratio (pull-down/input); under “GATGATTGTTCTCCCAGCTGATGAATTTGGCTGTTCGAGTAAACAAATTTTCCTAATCTTTCTGTTCAAGCGCCATCTAC”, 1.17 RPM ratio (pull-down/input). Take “GATGATTGTTCTCCCAGCTGATGAATTAGCTAAGTCGAGTAAACAAATTTTCCTAATCTTTCTGTTCAAGCGCCATCTAC”: the binding signal was 0.231 RPM ratio (pull-down/input). For the sequence “GATGATTGTTCTCCCAGCTGATGAATTTTGCAATTCGAGTAAACAAATTTTCCTAATCTTTCTGTTCAAGCGCCATCTAC”, the binding signal was 5.75 RPM ratio (pull-down/input). Under “GATGATTGTTCTCCCAGCTGATGAATTGGAAGCATCGAGTAAACAAATTTTCCTAATCTTTCTGTTCAAGCGCCATCTAC” stands 0.654 RPM ratio (pull-down/input); under “GATGATTGTTCTCCCAGCTGATGAATTGCATTCTTCGAGTAAACAAATTTTCCTAATCTTTCTGTTCAAGCGCCATCTAC”, 4.62 RPM ratio (pull-down/input).

(Values after publication PMC12820563, “FoxP3 forms a head-to-head dimer in vivo and stabilizes its multimerization on adjacent microsatellites”.)
